Assay [1] can be described thus: Tanguay_ZF_120hpf_ActivityScore_legacy: (Legacy) Oregon State University Tanguay Lab 120 Hour Post-fertilization zebrafish Assay Score for Activity (AID 2283742).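 On AC50: dechorionated Tropical 5D wild-type zebrafish embryos held singly per well.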 In a few lines: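 Binary scoring of mortality and morphology by brightfield at 24 and 120 hpf, summarised into one activity score from 18 components relative to DMSO. Wild-type Tropical 5D zebrafish, chorion removed at 4 hpf, static exposure 6–120 hpf, 28 °C.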

Assay [2] deals with Thyroperoxidase (TPO), gene 445522. Description: CCTE_Simmons_GUA_TPO: CCTE's Guaiacol Assay for Thyroperoxidase (TPO) Inhibition, Simmons Lab (AID 2283750). In a few lines: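 Porcine thyroid microsomes (25 ug) in 200mM potassium phosphate, preincubated 30 s at 37C with compound (8 concentrations, 5 nM–87.5 uM) and 35mM guaiacol; 1mM H2O2 starts reaction. Absorbance change at 450nm over first 80 s; loss of signal versus DMSO, three replicates.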

A short description of assay [3]: ArunA_CellTiter_hNC: Viability Assessment in the ArunA Biomedical's Oris Neural Crest (hNC) Cell Migration Assay (AID 2283752). In a few lines:
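After a 72 h chemical exposure, viability of hNC cells is read with CellTiter Aqueous One and fitted as signal loss relative to DMSO. Cells were seeded at 60,000/well on Matrigel and cultured 16 h at 37 C beforehand.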

A short description of assay [4]: ArunA_CellTiter_hNP: Viability Assessment in the ArunA Biomedical's Oris Neural Crest (hNC) Cell Migration Assay (AID 2283753). In a few lines:
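Viability read with CellTiter 96 Aqueous One after 72 h chemical exposure of human hNP1 neuroprogenitors, which were plated on Matrigel in LIF/bFGF medium 16 h beforehand. Endpoint fitted in positive direction relative to DMSO.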

Assay [5] in a line: ArunA_Migration_hNC: ArunA Biomedical's Oris Neural Crest (hNC) Cell Migration Assay (AID 2283755). In a few lines: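 Calcein-AM fluorescence (ex494 nm/em 517 nm) in the stopper-defined detection zone quantifies migration of hNC cells after 72 h chemical exposure; 60,000 cells/well plated on Matrigel with LIF and bFGF, 16 h pre-incubation. DMSO baseline.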
Assay [6] is described as follows: ArunA_NOG_NucleusCount: ArunA Biomedical's Neurite Outgrowth (NOG) Assay for Nucleus Count (AID 2283756). The procedure, abridged:
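Viable neuron count, from Hoechst nuclei passing size and intensity gates, imaged at 20x on differentiated H9-derived human neurons. Exposure lasted 48 h from seeding; activity was scored relative to DMSO.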

The nature of assay [7]: ArunA_NOG_NeuritesPerNeuron: ArunA Biomedical's Neurite Outgrowth (NOG) Assay for Neurites Per Neuron (AID 2283758). In a few lines:
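Differentiated human H9-derived neurons exposed to chemicals for 48 h from seeding, then stained with Hoechst and βIII-tubulin/DyLight 488. Automated imaging counted neurites (processes >10 um) per valid neuron; loss of signal versus DMSO scored.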

Inconclusive results are not listed. Calls of active or inactive are those of the source. How the source made its calls: active means hit-call score of the fitted dose curve at least 0.9, where 1 is the maximum; inconclusive means response in the unintended direction; inactive means score below 0.9.

For orientation: AC50 means the concentration giving half of the maximal activity seen.

For the compound `Clc1cc(Cl)c(Cl)cc1Cl`, the result in assay [1] was inactive. On the same count and under the same terms, the same measure for `CCCCCCCCCCO`: “inactive”; for `COCCOCCOC`: “inactive”. `COc1cc(C=O)ccc1O`: the half-maximal activity concentration (AC50) in assay [1] is 69.8 µM (active).

Take `CCCCCCCCCCCCCCCCCC(=O)O`: the compound was called inactive in assay [1]. For the compound `COc1cc(S(=O)(=O)O)c(C)cc1N=Nc1c(O)ccc2cc(S(=O)(=O)O)ccc12`, the outcome in assay [1] was inactive. Same read-out and setting: the same measure for `CCCCOC(=O)CCCCCCCCC(=O)OCCCC`: “inactive”. Turning to `Cc1ccc(N(C)C)cc1`, the call in assay [1] was inactive. Moreover, the AC50 in assay [2] is 95.1 µM (active). For the compound `O=C(O)Cc1ccccc1Nc1c(Cl)cccc1Cl`, in assay [1], the half-maximal activity concentration (AC50) is 35 µM (active). In the case of `O=C(N[C@@H](Cc1ccccc1)[C@@H](O)C(=O)N1C[C@@H](O)[C@@H](O)C1)c1cc2cc(Cl)ccc2[nH]1`, the result in assay [1] was inactive. For `OC[C@@H](O)[C@@H](O)[C@H](O)[C@H](O)CO`, the outcome in assay [3], in assay [5] and in assay [7] was inactive. For the same compound, the AC50 in assay [4] is 80.6 µM (active); in assay [6], 50 µM (active). For `Cc1cc(=O)[nH]c(=S)[nH]1`, the call in assay [1] was inactive. Further, the concentration at half-maximal activity (AC50) in assay [2] is 7.71 µM (active).

Turning to `Cc1ccc2ncccc2c1`, in assay [1], the result was inactive.

Take `Cc1ccc(C)c(O)c1C`: the outcome in assay [2] was inactive.

Turning to `CCc1c(C(=O)NN2CCCCC2)nn(-c2ccc(Cl)cc2Cl)c1-c1ccc(Br)cc1`, the AC50 in assay [1] is 39.9 µM (active).

Source of the values: PubChem BioAssay (EPA / NIEHS).
